In PubChem BioAssay AID434927 (Sanford-Burnham Center for Chemical Genomics, 2010):
Calls of active or inactive are those of the source.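 Rule for the calls: active = inhibition above about 23% in any of six single-dose repeats (limit read from the data); inactive = the rest.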

target: Intestinal-type alkaline phosphatase (Homo sapiens) (UniProt P09923); assay: human IAP inhibitors, confirmation, biochemical, luminescence, single concentration, uHTS hits (AID 434927); details: purified human IAP, CDP-Star luminescence, 30 min; at 8.3 µM; stronger effect = higher value;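 note: plate controls were DMSO wells with enzyme for no effect and wells lacking enzyme for full effect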
Sequence (P09923 whole entry, looked up): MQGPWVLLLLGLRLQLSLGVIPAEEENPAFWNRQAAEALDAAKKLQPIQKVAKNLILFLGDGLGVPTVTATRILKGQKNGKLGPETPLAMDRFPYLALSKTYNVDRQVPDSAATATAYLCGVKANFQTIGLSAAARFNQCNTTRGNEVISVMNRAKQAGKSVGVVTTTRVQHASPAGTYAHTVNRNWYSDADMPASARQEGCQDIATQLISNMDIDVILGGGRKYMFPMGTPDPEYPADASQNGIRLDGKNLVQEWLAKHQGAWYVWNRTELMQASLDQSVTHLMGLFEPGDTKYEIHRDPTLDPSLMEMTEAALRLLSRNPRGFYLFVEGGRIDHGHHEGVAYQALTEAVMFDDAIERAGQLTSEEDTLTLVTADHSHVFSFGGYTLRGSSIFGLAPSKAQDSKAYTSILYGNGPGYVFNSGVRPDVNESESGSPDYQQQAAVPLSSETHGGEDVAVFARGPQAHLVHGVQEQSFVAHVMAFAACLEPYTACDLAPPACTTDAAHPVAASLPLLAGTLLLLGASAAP

inhibition, active:
CCn1nc(C)c(CN2CCC(C(=O)Nc3cccc(-c4cccc(F)c4)c3)CC2)c1C 50.7%
COc1cc(/C=C2\SC(=S)N(N(C)c3ccccc3)C2=O)ccc1O 60.4%
CC(C)CC(=O)NC(=S)NNC(=O)c1ccc(NC(=O)C2CCCCC2)cc1 62.1%
CCOc1ccccc1CN1CCC(n2nccc2NC(=O)CCc2ccccc2)CC1 26.6%
N#C/C(=C\c1ccc(O)c(O)c1)C(=O)c1ccc(O)c(O)c1 74.3%
CCN(CC)c1ccc(/C=N/NC(=O)c2nnn(-c3nonc3N)c2C(C)C)c(O)c1 32.4%
Cc1ccc2c(c1)nnc1nnc(SCC(=O)O)n12 33.9%

inhibition, inactive:
Cc1cc(C)n(C(=O)C23CC4CC(CC(C4)C2)C3)n1 -126%
CCC(NC(=S)NC1CCCCC1)c1ccc(C(C)C)cc1 (configuration not stated) -24.1%
c1ccc(Nc2ccnc(Nc3ccccc3)n2)cc1 -43.5%
Cc1nc(S/C(=C/c2ccc(-c3ccc(Cl)cc3)o2)C(=O)O)n[nH]1 -88.7%
O=C(NNC(=S)NC(=O)c1ccccc1)c1cccnc1 -320%
COc1ccc(CN2CCC(n3nccc3NC(=O)CCCc3ccccc3)CC2)cc1C -127%
CCOc1ccc(CC(=O)NNC(=S)NC2CCCCC2)cc1OCC -79.5%
O=c1cc(-c2ccccc2)[nH]n1-c1nc2ccccc2[nH]1 -58.4%
c1ccc(-c2cccc(-c3ccccn3)n2)nc1 -113%
CC1(C)C[C@@H](O)CC2(C1)C[C@]1(C)CC(O)[C@H]2C(C)(C)C1 (some centres not stated) -93.3%
